This passage reports outcome and AC50 results from PubChem BioAssay (EPA / NIEHS).

Read-out in assay [1]: Interleukin-1 alpha (IL1a), IL1A (gene 3552)
The experiment in a line: BSK_KF3CT_IL1a: BioMAP Diversity Plus: KF3CT Assay for Interleukin-1 alpha (IL1a) Biomarker Activity (AID 2283070). The conditions noted are these: primary human keratinocytes with fibroblasts; actives raise or lower the signal. The essentials:
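Primary human keratinocyte plus foreskin fibroblast co-culture, dosed and measured at 24 h in 96-well plates. IL-1a level quantified by ELISA; bidirectional fit relative to DMSO.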

Read-out in assay [2]: TIMP metallopeptidase inhibitor 2 (TIMP2), TIMP2 (gene 7077)
The assay is described as follows: BSK_KF3CT_TIMP2: BioMAP Diversity Plus: KF3CT Assay for TIMP metallopeptidase inhibitor 2 (TIMP2) Biomarker Activity (AID 2283071). The conditions noted are these: primary human keratinocytes with fibroblasts; actives raise or lower the signal. In short, it runs like this:
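Co-culture of human primary keratinocytes and foreskin fibroblasts, measured 24 h after chemical dosing. TIMP-2 quantified by ELISA and fitted in both directions relative to DMSO. Cytotoxicity checked in parallel cultures by SRB total-protein staining.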

Read-out in assay [3]: C-C motif chemokine 2 (Homo sapiens) (UniProt P13500)
The experiment in a line: BSK_KF3CT_MCP1: BioMAP Diversity Plus: KF3CT Assay for Monocyte Chemoattractant Protein 1 (MCP1/CCL2) Biomarker Activity (AID 2283073). The conditions noted are these: primary human keratinocytes with fibroblasts; actives raise or lower the signal. In short, it runs like this:
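Human keratinocyte plus foreskin fibroblast primary co-culture exposed to chemical for 24 h. MCP-1 levels measured by ELISA. Bidirectional curve fitting relative to DMSO negative control as baseline.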

Read-out in assay [4]: Matrix Metallopeptidase 9 (MMP9), MMP9 (gene 4318)
The experiment in a line: BSK_KF3CT_MMP9: BioMAP Diversity Plus: KF3CT Assay for Matrix Metallopeptidase 9 (MMP9) Biomarker Activity (AID 2283074). The conditions noted are these: primary human keratinocytes with fibroblasts; actives raise or lower the signal. In short, it runs like this: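 Human keratinocyte and foreskin fibroblast co-culture exposed to chemicals for 24 h; MMP9 biomarker measured by ELISA, bidirectional fitting relative to DMSO; cytotoxicity tracked by SRB total protein staining in parallel cultures.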

Read-out in assay [5]: urokinase plasminogen activator (uPA), PLAU (gene 5328)
The assay is described as follows: BSK_KF3CT_uPA: BioMAP Diversity Plus: KF3CT Assay for urokinase plasminogen activator (uPA) Biomarker Activity (AID 2283075). To be noted: primary human keratinocytes with fibroblasts; actives raise or lower the signal. The essentials:
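Primary human keratinocyte/foreskin fibroblast co-culture exposed to chemical; uPA measured by ELISA at 24 h. Bidirectional fit versus DMSO, with parallel SRB total-protein staining for cytotoxicity.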

Read-out in assay [6]: CD40, CD40 (gene 958)
The experiment in a line: BSK_LPS_CD40: BioMAP Diversity Plus: LPS Assay for CD40 Biomarker Activity (AID 2283076). To be noted: primary human HUVEC with PBMC; actives raise or lower the signal. The essentials: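 Primary human umbilical vein endothelial cells co-cultured with peripheral blood mononuclear cells, LPS-stimulated, were dosed with chemical and read 24 h later. CD40 levels were measured by ELISA and fitted bidirectionally against DMSO as negative control and baseline.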

Read-out in assay [7]: E-selectin (Homo sapiens) (UniProt P16581)
The assay is described as follows: BSK_LPS_Eselectin: BioMAP Diversity Plus: LPS Assay for Eselectin Biomarker Activity (AID 2283077). The conditions noted are these: primary human HUVEC with PBMC; actives raise or lower the signal. The essentials:
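Human umbilical vein endothelial cells co-cultured with peripheral blood mononuclear cells under LPS stimulation; E-selectin measured by ELISA 24 h after chemical dosing. Activity fitted bidirectionally against DMSO as negative control and baseline.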

Read-out in assay [8]: Interleukin-8 (IL8), CXCL8 (gene 3576)
The assay is described as follows: BSK_LPS_IL8: BioMAP Diversity Plus: LPS Assay for Interleukin-8 (IL8) Biomarker Activity (AID 2283078). To be noted: primary human HUVEC with PBMC; actives raise or lower the signal. In short, it runs like this:
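Human umbilical vein endothelial cells co-cultured with PBMC were stimulated with LPS; IL-8 levels were measured by ELISA 24 h after chemical dosing. Activity was fitted bidirectionally against DMSO as negative control and baseline.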

Assay [9] can be described thus: BSK_LPS_SRB: Viability Assessment in the BioMAP Diversity Plus: LPS Assay (AID 2283079).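 Further: total protein by sulforhodamine B absorbance as a cytotoxicity measure; measured one day after compound addition; fitted in both directions against DMSO so loss or gain of signal counts.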 The conditions noted are these: primary human HUVEC with PBMC. The essentials:
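Human umbilical vein endothelial cells co-cultured with PBMC (LPS system) were dosed for 24 h. Total protein was stained with 0.1% sulforhodamine B after 10% TCA fixation, read at 560 nm, and fitted bidirectionally against DMSO baseline.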

Read-out in assay [10]: Interleukin-1 alpha (IL1a), IL1A (gene 3552)
The assay is described as follows: BSK_LPS_IL1a: BioMAP Diversity Plus: LPS Assay for Interleukin-1 alpha (IL1a) Biomarker Activity (AID 2283080). The conditions noted are these: primary human HUVEC with PBMC; actives raise or lower the signal. The essentials: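 Human umbilical vein endothelial cells co-cultured with peripheral blood mononuclear cells were LPS-stimulated and exposed to test chemicals for 24 h. IL-1 alpha was quantified by ELISA, with bidirectional curve fitting against DMSO as the negative control and baseline.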

Read-out in assay [11]: Monocyte Chemoattractant Protein-1 (MCP1), CCL2 (gene 6347)
The assay is described as follows: BSK_LPS_MCP1: BioMAP Diversity Plus: LPS Assay for Monocyte Chemoattractant Protein-1 (MCP1) Biomarker Activity (AID 2283081). To be noted: primary human HUVEC with PBMC; actives raise or lower the signal. In short, it runs like this:
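HUVEC plus PBMC co-culture (human primary cells, LPS system) exposed to test chemical for 24 h; MCP-1 measured by ELISA. Bidirectional curve fitting against DMSO baseline; parallel SRB total-protein staining flags overt cytotoxicity.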

A short description of assay [12]: BSK_LPS_PGE2: BioMAP Diversity Plus: LPS Assay for Prostaglandin E2 (PGE2) Biomarker Activity (AID 2283082). To be noted: primary human HUVEC with PBMC; actives raise or lower the signal. The essentials:
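HUVEC plus human PBMC co-culture stimulated with LPS; secreted PGE2 quantified by ELISA 24 h after chemical dosing. Activity fitted bidirectionally against DMSO baseline; parallel SRB staining (0.1% SRB after 10% TCA fixation, 560 nm) flags overt cytotoxicity.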

Read-out in assay [13]: Tissue Factor, F3 (gene 2152)
The experiment in a line: BSK_LPS_TissueFactor: BioMAP Diversity Plus: LPS Assay for Tissue Factor Biomarker Activity (AID 2283084). The conditions noted are these: primary human HUVEC with PBMC; actives raise or lower the signal. The essentials:
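Human umbilical vein endothelial cells co-cultured with peripheral blood mononuclear cells were dosed and stimulated with LPS. Cell-surface CD142 was quantified by ELISA at 24 h. Activity was fitted bidirectionally against DMSO baseline.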

Read-out in assay [14]: Tumor necrosis factor (Homo sapiens) (UniProt P01375)
The assay is described as follows: BSK_LPS_TNFa: BioMAP Diversity Plus: LPS Assay for Tumour Necrosis Factor alpha (TNFa) Biomarker Activity (AID 2283085). To be noted: primary human HUVEC with PBMC; actives raise or lower the signal. The essentials:
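Human umbilical vein endothelial cells co-cultured with PBMC and stimulated with LPS. TNFa was measured by ELISA 24 h after chemical dosing, fitted bidirectionally relative to DMSO.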

Read-out in assay [15]: Vascular cell adhesion molecule 1 (VCAM1), VCAM1 (gene 7412)
The assay is described as follows: BSK_LPS_VCAM1: BioMAP Diversity Plus: LPS Assay for Vascular cell adhesion molecule 1 (VCAM1) Biomarker Activity (AID 2283086). The conditions noted are these: primary human HUVEC with PBMC; actives raise or lower the signal. In short, it runs like this: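 Human umbilical vein endothelial cells co-cultured with PBMC and stimulated with LPS; VCAM-1 measured by ELISA 24 h after dosing. Bidirectional curve fitting against DMSO baseline; cytotoxicity tracked in parallel by SRB total-protein staining.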

Read-out in another assay: CD38, CD38 (gene 952)
The assay is described as follows: BSK_SAg_CD38: BioMAP Diversity Plus: SAg Assay for CD38 Biomarker Activity (AID 2283087). To be noted: primary human HUVEC with PBMC; actives raise or lower the signal. The essentials: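 Human HUVEC plus PBMC co-culture stimulated with superantigen; CD38 measured by ELISA 24 h after chemical dosing. Fluorescence read-out, bidirectional fit against DMSO; cytotoxicity tracked in parallel by SRB and Alamar Blue.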

Read-out in assay [16]: CD40, CD40 (gene 958)
The experiment in a line: BSK_SAg_CD40: BioMAP Diversity Plus: SAg Assay for CD40 Biomarker Activity (AID 2283088). To be noted: primary human HUVEC with PBMC; actives raise or lower the signal. The essentials: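 Human umbilical vein endothelial cells co-cultured with PBMC; CD40 levels measured by ELISA with fluorescence read-out 24 h after chemical dosing. Gain or loss of signal fitted bidirectionally against DMSO baseline.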

Read-out in a further assay: CD69, CD69 (gene 969)
The experiment in a line: BSK_SAg_CD69: BioMAP Diversity Plus: SAg Assay for CD69 Biomarker Activity (AID 2283089). The conditions noted are these: primary human HUVEC with PBMC; actives raise or lower the signal. The essentials: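 Values derive from bidirectional fitting relative to DMSO vehicle. Cells: umbilical vein endothelium plus peripheral blood mononuclear cells, treated 24 h before fluorescent ELISA for CD69.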

Read-out in assay [17]: Macrophage colony-stimulating factor (MCSF), CSF1 (gene 1435)
The assay is described as follows: BSK_LPS_MCSF: BioMAP Diversity Plus: LPS Assay for Macrophage colony-stimulating factor (MCSF) Biomarker Activity (AID 2283083). The conditions noted are these: primary human HUVEC with PBMC; actives raise or lower the signal. The essentials: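 Human umbilical vein endothelial cells co-cultured with peripheral blood mononuclear cells were exposed to compound for 24 h. M-CSF levels were measured by ELISA, and bidirectional curve fitting used DMSO as the negative control and baseline.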

Read-out in assay [18]: Transforming growth factor beta 1 (TGFb1), TGFB1 (gene 7040)
The experiment in a line: BSK_KF3CT_TGFb1: BioMAP Diversity Plus: KF3CT Assay for Transforming growth factor beta 1 (TGFb1) Biomarker Activity (AID 2283072). The conditions noted are these: primary human keratinocytes with fibroblasts; actives raise or lower the signal. In short, it runs like this: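 Human keratinocyte/foreskin fibroblast co-culture; TGF-b1 measured by ELISA 24 h after dosing, fitted bidirectionally versus DMSO. Cytotoxicity checked in parallel cultures by total protein (SRB staining, 560 nm).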

Broadly, the AC50 is the concentration at which the activity in the assay is half-maximal.

A structure can be active in one record and inactive in another. Activity calls are given as the source filed them. How the source made its calls: active means hit-call score of the fitted dose curve at least 0.9, where 1 is the maximum; inactive means score below 0.9.

Sequence of E-selectin (Homo sapiens) (P16581 whole entry, looked up): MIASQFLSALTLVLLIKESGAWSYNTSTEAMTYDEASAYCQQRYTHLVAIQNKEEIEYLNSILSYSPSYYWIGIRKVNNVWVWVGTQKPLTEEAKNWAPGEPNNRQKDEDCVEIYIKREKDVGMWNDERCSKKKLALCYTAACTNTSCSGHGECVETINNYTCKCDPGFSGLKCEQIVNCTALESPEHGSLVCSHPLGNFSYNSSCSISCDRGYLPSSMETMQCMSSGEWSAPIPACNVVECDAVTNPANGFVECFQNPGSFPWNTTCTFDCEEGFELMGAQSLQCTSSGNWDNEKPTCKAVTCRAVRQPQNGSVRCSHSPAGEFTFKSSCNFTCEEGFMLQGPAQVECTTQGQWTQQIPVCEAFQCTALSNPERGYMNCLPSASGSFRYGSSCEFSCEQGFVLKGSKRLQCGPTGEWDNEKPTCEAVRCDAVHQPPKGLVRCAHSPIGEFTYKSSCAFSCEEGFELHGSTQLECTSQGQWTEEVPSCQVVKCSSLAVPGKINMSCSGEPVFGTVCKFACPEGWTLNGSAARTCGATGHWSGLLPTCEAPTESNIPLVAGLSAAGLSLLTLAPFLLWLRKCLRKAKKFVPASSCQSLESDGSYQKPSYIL
Sequence of Tumor necrosis factor (Homo sapiens) (P01375 whole entry, looked up): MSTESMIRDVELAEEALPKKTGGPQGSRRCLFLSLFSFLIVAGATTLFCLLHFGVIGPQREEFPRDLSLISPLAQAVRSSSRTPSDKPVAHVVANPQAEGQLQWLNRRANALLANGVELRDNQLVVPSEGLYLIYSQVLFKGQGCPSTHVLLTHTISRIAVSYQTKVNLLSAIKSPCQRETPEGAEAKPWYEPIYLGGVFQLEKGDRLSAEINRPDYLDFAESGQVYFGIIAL

For the compound `O=C(O)C(F)(OC(F)(F)C(F)(OC(F)(F)C(F)(F)C(F)(F)F)C(F)(F)F)C(F)(F)F` (configuration not stated), the outcome in assay [1] was “inactive”; in assay [2], “inactive”; in [3], “inactive”; in [4] it was “inactive”; in assay [5], “inactive”; with CD40, CD40 (gene 958) [6] it was “inactive”. Moreover, the result in assay [7], in assay [8], in assay [9], in [10], in [11] and in assay [12] was inactive. Moreover, the outcome is “inactive” in assay [13]; “inactive” in assay [14]; “inactive” in assay [15]; “inactive” in the assay with CD38, CD38 (gene 952); “inactive” with CD40, CD40 (gene 958) [16]; “inactive” in the assay with CD69, CD69 (gene 969).

Turning to `CCO[Si](CCC(F)(F)C(F)(F)C(F)(F)C(F)(F)C(F)(F)C(F)(F)F)(OCC)OCC`, the outcome in assay [1] is “inactive”; in assay [2] it was “inactive”; in [3], “inactive”; in [4], “inactive”; in assay [5], “inactive”; in the assay with CD40, CD40 (gene 958) [6] it was “inactive”. In addition, the result in assay [7], in [8], in assay [9], in assay [10], in [11] and in assay [12] was inactive. The outcome was “inactive” in [17]; “inactive” in assay [13]; “inactive” in assay [14]; “inactive” in assay [15]; “inactive” in the assay with CD38, CD38 (gene 952); “inactive” with CD40, CD40 (gene 958) [16]. For the same compound, the outcome with CD69, CD69 (gene 969) was inactive. The concentration at half-maximal activity (AC50) with CD40, CD40 (gene 958) [6] is 1.4 µM (active).

Consider `Nc1ccc([N+](=O)[O-])cc1O`, for which the outcome in [2] is “inactive”; in assay [18], “inactive”; in assay [3], “inactive”; in [4] it was “inactive”; in assay [5] it was “inactive”; with CD40, CD40 (gene 958) [6], “inactive”. Moreover, the outcome in [7], in assay [8], in assay [9], in assay [10], in assay [11] and in assay [12] was inactive. The outcome in assay [17] is “inactive”; in [13], “inactive”; in assay [14] it was “inactive”; in [15], “inactive”; with CD38, CD38 (gene 952), “inactive”; in the assay with CD40, CD40 (gene 958) [16], “inactive”. Moreover, in the assay with CD69, CD69 (gene 969), the outcome was inactive.
